Data reported in PubChem BioAssay.
Several values for one entry are separate records, joined by “and”; a condition that tells them apart may be missing. Equal values may be shown once. Activity calls are given as the source filed them. Unless noted, the rule behind the calls is not given here.

What was measured:
[1] = kinase inhibitors against Plasmodium liver-stage infection, cell-based, known kinase inhibitor set, luminescence, hepatoma host viability (AID 624392); settings: Plasmodium liver stage in hepatoma cells, luciferase luminescence, concentration not given here; liver cell % of control: measured here: host liver cell viability; parasite % of control: stronger effect = lower value;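 note: infected cells incubated roughly two days before readout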
[2] = modulators of glucocorticoid suppression of NF-kB, cell-based, luciferase, IL-1B stimulus, dexamethasone (AID 624486); settings: NF-kB luciferase reporter, IL-1B + dexamethasone, luminescence; percent of negative control (+Dex): actives lie on both sides, concentration not given here; z-score: measured here: IL-1B alone, no Dex;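 for percent of negative control (+Dex): 100% = mean signal of vehicle control wells on the plate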
[3] = biological target: Cellular tumor antigen p53 (Homo sapiens) (UniProt P04637); assay: kinase inhibitors altering GFP-p53 stability in HPV16-positive cells, imaging, known kinase inhibitor set, EGFP/DsRed ratio (AID 1053116); settings: stronger effect = higher value; EGFP object count: measured here: GFP-p53 positive objects count;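 note: cells exposed to compounds for 24 h at 37 °C before reading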
[4] = IRF3 reporter activation in THP-1 macrophages, cell-based, PMA-stimulated THP-1, luminescence (AID 1053176); settings: PMA-differentiated THP-1, IRF3 reporter luminescence; stronger effect = higher value
[5] = kinase inhibitors altering Pseudomonas killing of worms, whole organism (AID 651566);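 note: tested at 14 µM; sign flipped so higher z means a lower ratio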; settings: C. elegans killed by P. aeruginosa, survival ratio
[6] = activators of macrophage pro-inflammatory response, cell-based, murine, luminescence (AID 652131); settings: murine macrophage pro-inflammatory reporter, stronger effect = higher value
[7] = survival rescue of mitochondrial mutant cells in low glucose, primary screen, MELAS cybrids, Rieske KO mouse fibroblasts, CellTiter-Glo (AID 1508586;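 active = mean z-score across replicates of 1.96 or higher in either the MELAS or the Rieske mutant cell line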;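 note: z relative to plate mean and SD of compound and empty wells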)
[8] = MELAS cybrid survival, CellTiter-Glo 48 h, stronger effect = higher value
[9] = Rieske KO mouse fibroblast survival, CellTiter-Glo 72 h

Sequence of Cellular tumor antigen p53 (Homo sapiens) (P04637 whole entry, looked up): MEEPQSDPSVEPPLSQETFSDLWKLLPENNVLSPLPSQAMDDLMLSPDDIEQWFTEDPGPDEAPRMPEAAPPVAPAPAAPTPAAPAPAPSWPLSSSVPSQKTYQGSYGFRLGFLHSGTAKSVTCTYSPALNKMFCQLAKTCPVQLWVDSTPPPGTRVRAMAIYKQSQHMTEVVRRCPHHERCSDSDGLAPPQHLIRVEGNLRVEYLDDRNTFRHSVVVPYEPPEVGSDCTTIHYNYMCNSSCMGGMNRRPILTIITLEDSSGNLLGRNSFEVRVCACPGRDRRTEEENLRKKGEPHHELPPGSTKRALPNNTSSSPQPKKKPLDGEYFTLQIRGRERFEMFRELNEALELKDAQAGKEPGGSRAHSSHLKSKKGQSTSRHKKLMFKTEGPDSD

SMILES	liver cell % of control [1]	parasite % of control [1]	percent of negative control (+Dex) [2]	z-score [2]	EGFP object count [3]	EGFP/DsRed ratio [3]	fraction signal [4]	z-score [5]	z-score [6]	z-score [7, 8]	z-score [7, 9]
Cc1nc2sc3c(N)ncnc3c2c(C)c1C	140%	42% (inactive)	77.5% (inactive)	-1.64	5	0.308 (inactive)	-0.003 (inactive)	–	–	–	–
Fc1ccc(-c2c(-c3ccncc3)[nH]c3cccnc23)cc1	141%	1.58% (active)	95% (inactive)	0.075	6	0.15 (inactive)	-0.0095 (inactive)	–	–	–	–
O=C1Nc2ccc(F)c3c(OCCO)cc(-c4ccc[nH]4)c1c23	83.9%	52.1% (inactive)	105% (inactive)	1.54	6	0.192 (inactive)	-0.016 (inactive)	–	–	–	–
CN1CC2Cc3c(C4=C(c5cn(C)c6ccccc56)C(=O)NC4=O)c4ccccc4n3CC2C1 (stereo unspecified)	79.3% and 90.1%	36.7% (inactive) and 27% (inactive)	98.5% (inactive)	-0.62 and -0.215	2.5 and 3.5	0.0121 (inactive) and 0.0134 (inactive)	-0.005 (inactive) and -0.0135 (inactive)	–	–	–	–
CNC(=O)c1cncc(/C=C/c2ccccc2C)c1	170%	27.9% (inactive)	108% (inactive)	-0.24	4	0.0734 (inactive)	0.0395 (inactive)	0.255 (inactive)	0.604 (inactive)	0.836 (inactive)	-0.131
N#CCn1c(=O)c(Oc2ccc(F)cc2F)cc2cnc(NC3CCOCC3)nc21	96.2%	58.4% (inactive)	97% (inactive)	-0.11	2.5	0.064 (inactive)	-0.007 (inactive)	–	–	–	–
COc1cccc(C2=C(c3cn(C)c4ccccc34)C(=O)NC2=O)c1	216%	15.4% (inactive)	110% (inactive)	-0.735	9.5	0.204 (inactive)	-0.003 (inactive)	–	–	–	–
Cc1ccccc1-n1ncc(C(=O)c2ccccc2)c1N	104%	52.3% (inactive)	120% (inactive)	1.31	5	0.225 (inactive)	-0.0005 (inactive)	–	–	–	–
COc1cc[nH]c1C=C1C(=O)Nc2ccccc21	116%	24.2% (inactive)	148% (active)	6.7	6	0.263 (inactive)	-0.02 (inactive)	–	–	–	–
Cn1cc(C2=C(c3cccc(NCC(O)CO)c3)C(=O)NC2=O)c2cc(Cl)ccc21 (stereo unspecified)	134%	44.5% (inactive)	140% (active)	-1.56	15	0.196 (inactive)	-0.0005 (inactive)	–	–	–	–
Cn1cc(C2=C(c3cn(C)c4cc(C(N)=O)ccc34)C(=O)NC2=O)c2ccccc21	96.9%	59.1% (inactive)	95% (inactive)	-0.22	56.5	0.829 (active)	-0.0005 (inactive)	–	–	–	–
Cn1c(=O)c(Oc2ccccc2)cc2cnc(NC3CCOCC3)nc21	106%	60.6% (inactive)	105% (inactive)	1.03	3.5	0.0479 (inactive)	-0.005 (inactive)	–	–	–	–
Cn1cc(C2=C(c3cn(CCCCCSC(=N)N)c4ccccc34)C(=O)NC2=O)c2ccccc21	88.1%	29.3% (inactive)	99.5% (inactive)	1.02	24.5	0.037 (inactive)	-0.007 (inactive)	–	–	–	–
CC(=O)N1CCC(Nc2ncc3cc(Oc4ccc(F)cc4F)c(=O)n(C)c3n2)CC1	113%	81.4% (inactive)	102% (inactive)	0.13	2	0.0142 (inactive)	-0.005 (inactive)	–	–	–	–
CNC(=O)c1sc(-n2cnc3cc(OC)c(OC)cc32)cc1OCc1ccccc1C(F)(F)F	124%	77.7% (inactive)	68.5% (inactive)	-0.645	5.5	0.105 (inactive)	-0.005 (inactive)	-0.51 (inactive)	-0.587 (inactive)	-0.801 (inactive)	-0.0583
Cn1cc(C2=C(c3cn(CCCN=C(N)N)c4ccccc34)C(=O)NC2=O)c2ccccc21	110%	44.7% (inactive)	101% (inactive)	0.295	7.5	0.202 (inactive)	-0.005 (inactive)	–	–	–	–

SMILES	liver cell % of control [1]	parasite % of control [1]	percent of negative control (+Dex) [2]	z-score [2]	EGFP object count [3]	EGFP/DsRed ratio [3]	fraction signal [4]	z-score [5]	z-score [6]	z-score [7, 8]	z-score [7, 9]
COCC(N=C1NC(=O)C(=Cc2ccc3ncccc3c2)S1)c1ccccc1 (stereo unspecified)	98.8%	49.5% (inactive)	98% (inactive)	0.145	6.5	0.249 (inactive)	-0.005 (inactive)	–	–	–	–
Cc1[nH]nc2c1N=C(c1ccccc1F)c1cc(C#N)ccc1N2	96.8%	68.4% (inactive)	157% (active)	0.015	99.5	0.814 (active)	0.0055 (inactive)	–	–	–	–
Cn1cc(C2=C(c3c(S(C)=O)n(C)c4ccccc34)C(=O)NC2=O)c2ccccc21 (stereo unspecified)	123%	78.6% (inactive)	97.5% (inactive)	0.295	5	0.591 (inactive)	-0.003 (inactive)	–	–	–	–
O=[N+]([O-])c1ccc2c(c1)C(c1ccccc1Cl)=Nc1c(n[nH]c1-c1cccnc1)N2	237%	4.98% (inactive)	102% (inactive)	-0.45	8	0.194 (inactive)	0.01 (inactive)	–	–	–	–
N#Cc1ccc(C(=O)c2cnn(-c3ccc(F)cc3)c2N)cc1	103%	59.8% (inactive)	131% (active)	1.97	13	0.456 (inactive)	0.0095 (inactive)	–	–	–	–
CC(C)(O)Cn1c(=O)c(Oc2ccc(F)cc2F)cc2cnc(NC3CCOCC3)nc21	105%	58.9% (inactive)	86% (inactive)	-0.37	4	0.0773 (inactive)	-0.0135 (inactive)	–	–	–	–
COc1ccc(-c2coc3ncnc(N)c23)cc1	92.2%	116% (inactive)	84% (inactive)	-0.765	4	0.227 (inactive)	0.002 (inactive)	0.065 (inactive)	-0.443 (inactive)	-0.507 (inactive)	-0.245
Cn1cc(C2=C(c3cccc(Cl)c3)C(=O)NC2=O)c2ccccc21	109%	69.6% (inactive)	106% (inactive)	0.59	5	0.137 (inactive)	0.0035 (inactive)	–	–	–	–
COc1ccccc1CN=C1NC(=O)C(=Cc2ccc3ncccc3c2)S1	98.9%	28.1% (inactive)	91.5% (inactive)	-0.71	4.5	0.187 (inactive)	-0.0025 (inactive)	–	–	–	–
Cn1cc(C2=C(c3cccc(Br)c3)C(=O)NC2=O)c2ccccc21	153%	39.5% (inactive)	110% (inactive)	-0.515	3.5	0.13 (inactive)	0.0055 (inactive)	–	–	–	–
CNCC#Cc1c(F)ccc2c1C(=Cc1[nH]ccc1OC)C(=O)N2	149%	6.77% (inactive)	162% (active)	1.97	39	0.619 (inactive)	-0.0115 (inactive)	–	–	–	–
Cn1cc(C2=C(c3cccnc3)C(=O)NC2=O)c2ccccc21	312%	2% (active)	110% (inactive)	-1.34	8.5	0.135 (inactive)	-0.005 (inactive)	–	–	–	–
Nc1c(C(=O)c2ccc(C#CCN3CCOCC3)cc2)cnn1-c1ccc(F)cc1	110%	75.7% (inactive)	106% (inactive)	1.64	4.5	0.119 (inactive)	0.01 (inactive)	–	–	–	–
Cn1cc(C2=C(c3ccccc3)C(=O)NC2=O)c2ccccc21	104%	41% (inactive)	96% (inactive)	-0.33	9.5	0.26 (inactive)	-0.001 (inactive)	–	–	–	–
Cn1cc(C2=C(c3c4n(c5ccccc35)CC(CN)C4)C(=O)NC2=O)c2ccccc21 (stereo unspecified)	97.6%	48.9% (inactive)	100% (inactive)	-0.23	6.5	0.00726 (inactive)	-0.005 (inactive)	–	–	–	–
CC(CO)Nc1cc(-c2[nH]c3cccnc3c2-c2ccc(F)cc2)ccn1 (stereo unspecified)	124%	78.1% (inactive)	85.5% (inactive)	-0.435	4.5	0.0626 (inactive)	-0.0075 (inactive)	–	–	–	–
